The results in this text go back to PubChem BioAssay (NCATS).

Results filed as inconclusive are left out. A number with no mark means an inactive call. Calls of active or inactive are those of the source. The call rests on the fitted dose curve; in most records, active means well fitted curve in the direction sought with a large enough effect; inconclusive means small, poorly fitted or top-dose-only effect, or another doubt; inactive means no such curve, though single readings can be large; an effect the other way counts as inactive or inconclusive.

A short description of test [1]: Quantitative High-Throughput drug screen in 47 multiple myeloma cell lines against the NCATS MIPE library collection: KMS26_JCRB cell viability assay (AID 1918975). Further: nearly all actives have a fitted effect of over 45% in size. Further: potency means the concentration at half of the fitted maximal effect.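 On viability (% of DMSO): 100% = DMSO-treated wells and 0% = wells with media only.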 The method in brief: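 Relative luminescence from CellTiter-Glo served as the viability signal, referenced to DMSO-treated (100%) and cell-free medium (0%) controls. Treatment lasted 48 hours at 37C with 500 cells per well.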

Test [2] can be described thus: Quantitative High-Throughput drug screen in 47 multiple myeloma cell lines against the NCATS MIPE library collection: MMM1_PLB cell viability assay (AID 1918976). Further: nearly all actives have a fitted effect of over 35% in size. Further: potency means the concentration at half of the fitted maximal effect. Summed up:
(§1)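 Inhibition of viability over 48 h was scored by ATP content (CellTiter-Glo) in 500-cell wells. Zero and full viability were defined by media-only and DMSO-only wells.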

A short description of test [3]: Quantitative High-Throughput drug screen in 47 multiple myeloma cell lines against the NCATS MIPE library collection: NCIH929_DSMZ cell viability assay (AID 1918978). Further: nearly all actives have a fitted effect of over 35% in size. Further: potency means the concentration at half of the fitted maximal effect. Summed up: as §1
A short description of test [4]: Quantitative High-Throughput drug screen in 47 multiple myeloma cell lines against the NCATS MIPE library collection: MM1R_ATCC cell viability assay (AID 1918981). Further: nearly all actives have a fitted effect of over 35% in size. Further: potency means the concentration at half of the fitted maximal effect. Summed up:
as §1

The nature of test [5]: Quantitative High-Throughput drug screen in 47 multiple myeloma cell lines against the NCATS MIPE library collection: KMS34_JCRB cell viability assay (AID 1918985). Further: nearly all actives have a fitted effect of over 40% in size. Further: potency means the concentration at half of the fitted maximal effect. Summed up: as §1
The nature of test [6]: Quantitative High-Throughput drug screen in 47 multiple myeloma cell lines against the NCATS MIPE library collection: OPM1_PLB cell viability assay (AID 1918989). Further: nearly all actives have a fitted effect of over 40% in size. Further: potency means the concentration at half of the fitted maximal effect.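 On viability (% of control): 100% = DMSO-only wells and 0% = media-only wells.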 Summed up:
as §1

Test [7] is described as follows: Quantitative High-Throughput drug screen in 47 multiple myeloma cell lines against the NCATS MIPE library collection: U266_ATCC cell viability assay (AID 1919864). Further: nearly all actives have a fitted effect of over 35% in size. Further: potency means the concentration at half of the fitted maximal effect. The method in brief:
as §1

Test [8] is described as follows: Quantitative High-Throughput drug screen in 47 multiple myeloma cell lines against the NCATS MIPE library collection: XG6_PLB cell viability assay (AID 1919865). Further: nearly all actives have a fitted effect of over 40% in size. Further: potency means the concentration at half of the fitted maximal effect.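 On viability (% of control): 100% = DMSO-only wells and 0% = media-only wells.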 The method in brief: as §1
Test [9] can be described thus: Quantitative High-Throughput drug screen in 47 multiple myeloma cell lines against the NCATS MIPE library collection: OCIMY1_PLB cell viability assay (AID 1918979). The method in brief:
as §1

Test [10] can be described thus: Quantitative High-Throughput drug screen in 47 multiple myeloma cell lines against the NCATS MIPE library collection: XG1_PLB cell viability assay (AID 1919866). Further: nearly all actives have a fitted effect of over 35% in size. Further: potency means the concentration at half of the fitted maximal effect. Summed up:
as §1

Test [11] can be described thus: Quantitative High-Throughput drug screen in 47 multiple myeloma cell lines against the NCATS MIPE library collection: MOLP8_DSMZ cell viability assay (AID 1918977). Further: nearly all actives have a fitted effect of over 45% in size. Further: potency means the concentration at half of the fitted maximal effect.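 On viability (% of control): 100% = DMSO-only wells and 0% = media-only wells without cells.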 The method in brief: as §1
A short description of test [12]: Quantitative High-Throughput drug screen in 47 multiple myeloma cell lines against the NCATS MIPE library collection: LP1_DSMZ cell viability assay (AID 1918982). Further: nearly all actives have a fitted effect of over 35% in size. Summed up:
as §1

Test [13] is described as follows: Quantitative High-Throughput drug screen in 47 multiple myeloma cell lines against the NCATS MIPE library collection: KMS28PE_JCRB cell viability assay (AID 1918983). Further: nearly all actives have a fitted effect of over 35% in size. Further: potency means the concentration at half of the fitted maximal effect. Summed up: as §1
Test [14] in a line: Quantitative High-Throughput drug screen in 47 multiple myeloma cell lines against the NCATS MIPE library collection: L363_DSMZ cell viability assay (AID 1918984). Further: nearly all actives have a fitted effect of over 40% in size. Further: potency means the concentration at half of the fitted maximal effect. As to conditions: L363 myeloma viability, CellTiter-Glo ATP luminescence, 48 h; viability (% of control): at 45.8 µM (top of the series). The method in brief: as §1
(In ATP-based viability assays light output follows the ATP content of the culture.)

Test [15] can be described thus: Quantitative High-Throughput drug screen in 47 multiple myeloma cell lines against the NCATS MIPE library collection: OCIMY5_PLB cell viability assay (AID 1918988). Further: nearly all actives have a fitted effect of over 65% in size. Further: potency means the concentration at half of the fitted maximal effect. The method in brief:
as §1

Test [16] is described as follows: Quantitative High-Throughput drug screen in 47 multiple myeloma cell lines against the NCATS MIPE library collection: SKMM1_PLB cell viability assay (AID 1919863). Further: nearly all actives have a fitted effect of over 35% in size. Further: potency means the concentration at half of the fitted maximal effect. The settings on record: SKMM1 myeloma viability, CellTiter-Glo ATP, 48 h; viability: stronger effect = lower value. The method in brief: as §1
Test [17] is described as follows: Quantitative High-Throughput drug screen in 47 multiple myeloma cell lines against the NCATS MIPE library collection: MM1S_ATCC cell viability assay (AID 1918980). Further: potency means the concentration at half of the fitted maximal effect; nearly all actives have a fitted effect of over 45% in size. Summed up:
as §1

The nature of test [18]: Quantitative High-Throughput drug screen in 47 multiple myeloma cell lines against the NCATS MIPE library collection: OCIMY7_PLB cell viability assay (AID 1918987). Further: potency means the concentration at half of the fitted maximal effect; nearly all actives have a fitted effect of over 65% in size. The settings on record: OCI-MY7 myeloma viability, CellTiter-Glo ATP, 48 h; viability (% of DMSO): at 45.8 µM (top of the series). The method in brief: as §1

`CCCCC(C)(C)[C@H](O)C=C[C@H]1[C@H](O)CC(=O)[C@H]1CC=CCCCC(=O)O`: the Potency in test [1] was 16.6 µM (active); in test [2], 16.6 µM (active); in [3] it was 18.7 µM (active); in test [4], 18.7 µM (active); in test [5] it was 5.9 µM (active); in test [6] it was 18.7 µM (active). Further, the Potency in [7] is 13.2 µM (active); in test [8] it was 23.5 µM (active).
As for `COc1cc(F)c(C(C)C)cc1-c1ccc(C(F)(F)F)cc1CN1C(=O)O[C@H](c2cc(C(F)(F)F)cc(C(F)(F)F)c2)[C@@H]1C`, the Potency entry in test [1], in test [9] and in test [6] was “inactive” each time. Also, the Potency in [2] was 1.18 µM (active); in test [4], 0.296 µM (active); in [8], 20.9 µM (active); in [10], 26.4 µM (active).
In general, viability refers to a read-out of living cells in per cent, often relative to untreated cells. As to `Nc1ccn([C@@H]2O[C@H](CO)[C@@H](O)[C@H]2O)c(=O)n1`, the Potency result in test [1], in [11], in test [3], in [12], in test [13] and in test [14] was “inactive” each time. Further, the Potency entry in test [15], in test [6] and in test [10] was “inactive” in each case. The Potency in test [4] is 0.0526 µM (active). In addition, the viability in [16] was 113%.
Take `CN[C@@H](C)[C@H]1[C@H](O)C[C@@]2(C)[C@@H]3CC[C@H]4C(C)(C)[C@@H](NC)CC[C@@]45C[C@@]35CC[C@]12C`: the Potency result in [1], in test [11], in [3], in test [4], in test [12] and in test [13] was “inactive” in each case. Besides, the Potency entry in test [14], in test [5], in test [6] and in test [7] was “inactive” throughout. Also, the Potency in test [8] was 23.5 µM (active).
In the case of `COc1ccc(-c2cc(=O)c3c(O)cc(O[C@@H]4O[C@H](CO[C@@H]5O[C@@H](C)[C@H](O)[C@@H](O)[C@@H]5O)[C@@H](O)[C@H](O)[C@@H]4O)cc3o2)cc1O`, the Potency in test [1] was 20.9 µM (active); in [3], 9.35 µM (active); in test [17], 18.7 µM (active); in test [18], 10.5 µM (active); in [15], 18.7 µM (active); in [8], 9.35 µM (active). Moreover, the Potency in test [10] was 8.33 µM (active). Besides, the Potency entry in [11], in test [9], in test [4], in [12], in test [13] and in test [14] was “inactive” in each case. Moreover, the Potency result in [5] was “inactive”. The viability in test [16] was 120%.
On to `CC(C)(C)c1nc(-c2cccc(NS(=O)(=O)c3c(F)cccc3F)c2F)c(-c2ccnc(N)n2)s1`, for which the Potency entry in [1], in test [9] and in test [13] was “inactive” in each case. For the same compound, the Potency in test [11] is 5.9 µM (active); in [3], 7.43 µM (active); in test [17], 16.6 µM (active); in test [4], 18.7 µM (active); in [14], 16.6 µM (active); in test [18], 0.209 µM (active). For the same compound, the Potency in test [15] was 1.32 µM (active); in test [6], 18.7 µM (active); in [7] it was 5.9 µM (active); in test [8] it was 2.96 µM (active); in test [10], 10.5 µM (active).
For the compound `O=C1C(CCC(O)c2ccc(F)cc2)C(c2ccc(O)cc2)N1c1ccc(F)cc1` (stereo unspecified), the Potency entry in [1], in [11], in test [3], in [9], in [4] and in [12] was “inactive” each time. The Potency entry in [13], in [14], in test [5], in test [6] and in test [10] was “inactive” each time. Moreover, the viability in [16] is 99.3%. In addition, the Potency in [8] was 2.09 µM (active).
Regarding `CCC(c1ccc(O)cc1)C(CC)c1ccc(O)cc1` (stereo unspecified), the Potency in [1] is 3.72 µM (active); in test [17], 4.69 µM (active); in [15] it was 3.32 µM (active); in [7], 3.32 µM (active); in [8] it was 0.833 µM (active). For the same compound, the Potency result in [11], in test [3], in test [9] and in test [14] was “inactive” in each case.
For the compound `CCCCCCCCCCCCCCCC(=O)O[C@H]1[C@@H](O)[C@@H](O)[C@@H]([C@H](NC(=O)[C@@H]2C[C@@H](CCC)CN2C)[C@H](C)Cl)O[C@@H]1SC`, the Potency result in test [1], in test [4], in [13], in test [15] and in test [10] was “inactive” in each case. Also, the Potency was 4.18 µM (active) in test [2], 2.96 µM (active) in test [3], 18.7 µM (active) in test [17] and 18.7 µM (active) in test [7].
For the compound `CON(C)C(=O)N1N=C(c2cc(F)ccc2F)S[C@]1(CCCN)c1ccccc1`, the Potency entry in [1], in test [11], in test [3], in test [9], in [4] and in test [12] was “inactive” in each case. Also, the Potency result in [13], in test [5], in test [15] and in [10] was “inactive” in each case. For the same compound, the viability in test [16] is 61.2%.
For `CC(C)c1c(C(=O)Nc2ccccc2)c(-c2ccccc2)c(-c2ccc(F)cc2)n1CC[C@H](O)C[C@@H](O)CC(=O)O`, the Potency entry in test [1] and in test [9] was “inactive” in each case. The Potency in [2] was 8.33 µM (active); in [17] it was 16.6 µM (active); in [4], 10.5 µM (active); in test [13] it was 18.7 µM (active); in test [18], 4.69 µM (active); in test [6], 6.62 µM (active). Moreover, the Potency in test [16] was 18.7 µM (active); in test [8], 18.7 µM (active); in test [10], 13.2 µM (active).
On to `CC(C)(OCc1nn(Cc2ccccc2)c2ccccc12)C(=O)O`, for which the Potency in [1] was 6.62 µM (active). Also, the Potency entry in [2], in test [9], in test [5] and in test [6] was “inactive” in each case.
In the case of `CCC(=O)NCC[C@@H]1CCc2ccc3c(c21)CCO3`, the Potency is 6.62 µM (active) in test [1], 0.59 µM (active) in test [2] and 1.48 µM (active) in [17]. For the same compound, the Potency result in test [9], in [4] and in [8] was “inactive” in each case. For the same compound, in [16], the viability was 137%.
In the case of `CN1CCC[C@H]1CCO[C@](C)(c1ccccc1)c1ccc(Cl)cc1`, the Potency entry in test [1], in test [11], in [9], in [12] and in test [5] was “inactive” each time. Besides, the Potency in test [3] was 11.8 µM (active); in test [17], 23.5 µM (active); in [13], 23.5 µM (active); in test [15], 26.4 µM (active); in test [6] it was 26.4 µM (active); in test [8] it was 18.7 µM (active). Moreover, the Potency in test [10] is 18.7 µM (active). Further, the viability in test [16] is 84.5%.
Consider `O=C1C(c2c(O)[nH]c3ccccc23)=Nc2ccccc21`, for which the Potency was 2.96 µM (active) in [1]; 2.09 µM (active) in test [2]; 1.48 µM (active) in [4]; 9.35 µM (active) in test [13]; 7.43 µM (active) in test [5]; 1.32 µM (active) in test [15]. Moreover, the Potency in [7] was 1.66 µM (active); in test [8], 0.296 µM (active); in test [10], 0.418 µM (active). Besides, the Potency entry in [9], in test [14] and in [6] was “inactive” in each case.
